Laboratory results published in PubChem BioAssay (EPA / NIEHS).
Results filed as inconclusive are left out. The source made the active and inactive calls. Rule for the calls, unless noted: active = hit-call score of the fitted dose curve at least 0.9, where 1 is the maximum; inactive = score below 0.9.

Tests used:
[1] = BSK_3C_VCAM1: BioMAP Diversity Plus: 3C Assay for Vascular cell adhesion molecule 1 (VCAM1) Biomarker Activity (AID 2282999); conditions: BioMAP 3C HUVEC, VCAM1 ELISA, cytokine-stimulated; actives raise or lower the signal
In short: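 HUVEC primary cells, 24 h compound exposure; VCAM-1 by ELISA; gain/loss of signal fitted bidirectionally vs DMSO baseline.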

[2] = BSK_4H_Eotaxin3: BioMAP Diversity Plus: 4H Assay for Eotaxin 3 Biomarker Activity (AID 2283000); conditions: primary human endothelial cells (HUVEC); actives raise or lower the signal
In short: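 Readout is Eotaxin-3 (CCL26) level by ELISA in primary human umbilical vein endothelial cells harvested 24 h after chemical exposure; activity fitted in both directions against DMSO control.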

[3] = target: human Peroxisome Proliferator-activated Receptor delta (PPARd), PPARD (gene 5467) (UniProt Q03181); assay: ATG_PPARd_TRANS: Attagene TRANS-FACTORIAL HepG2 Assay for human Peroxisome Proliferator-activated Receptor delta (PPARd) (AID 2283002; active = hit-call score of the fitted dose curve at least 0.9, where 1 is the maximum)
In short: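 HepG2 cells transiently transfected with GAL4-UAS multiplexed reporter units driven by exogenous chimeric NR-GAL4 proteins; 24 h compound exposure. Reporter mRNA measured by RT-PCR, 6-FAM primer extension, HpaI digestion and capillary electrophoresis; gain of signal fitted relative to DMSO.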

[4] = read-out: Intercellular Adhesion Molecule 1 (ICAM1), ICAM1 (gene 3383); assay: BSK_3C_ICAM1: BioMAP Diversity Plus: 3C Assay for Intercellular Adhesion Molecule 1 (ICAM1) Biomarker Activity (AID 2283003); conditions: primary human endothelial cells (HUVEC); actives raise or lower the signal
In short: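 Chemicals are dosed onto primary human umbilical vein endothelium (3C system). After 24 h, ICAM-1 is measured by ELISA, and responses are fitted bidirectionally relative to DMSO.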

[5] = target: human Retinoic Acid Receptor beta (RARb), RARB (gene 5915) (UniProt P10826); assay: ATG_RARb_TRANS: Attagene TRANS-FACTORIAL HepG2 Assay for human Retinoic Acid Receptor beta (AID 2283004; active = hit-call score of the fitted dose curve at least 0.9, where 1 is the maximum)
In short: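 Readout is reporter mRNA induction: RNA reverse-transcribed, PCR-amplified, FAM-labelled, HpaI-cut and resolved by capillary electrophoresis. Transiently transfected HepG2 cells carrying exogenous NR–Gal4 chimeras were dosed for 24 h; activity fitted upward relative to DMSO.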

[6] = target: Retinoic acid receptor alpha (Homo sapiens) (UniProt P10276); assay: ATG_RARa_TRANS: Attagene TRANS-FACTORIAL HepG2 Assay for human Retinoic Acid Receptor alpha (RARa) (AID 2283005; active = hit-call score of the fitted dose curve at least 0.9, where 1 is the maximum;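 for AC50: potency for increased reporter signal meaning RARa activation over DMSO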)
In short: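 HepG2 transiently transfected with multiplex GAL4-UAS reporter units including a human RARa–GAL4 chimera; 24 h compound exposure. Reporter mRNA quantified by RT-PCR, 6-FAM labeling and capillary electrophoresis; gain of signal versus DMSO.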

[7] = BSK_3C_Proliferation: Cell Proliferation Assessment in the BioMAP Diversity Plus: 3C Assay (AID 2283006); conditions: primary human endothelial cells (HUVEC);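 for AC50: potency may reflect either rise or fall in cell number versus DMSO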
In short: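 Cells (human umbilical vein endothelial, sub-confluent) receive test chemical; after 48 h they are fixed in 10% trichloroacetic acid, stained with 0.1% SRB and read at 560 nm. Activity is referenced to DMSO, fitting increases and decreases.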

[8] = target: Peroxisome proliferator-activated receptor gamma (Homo sapiens) (UniProt P37231); assay: ATG_PPARg_TRANS: Attagene TRANS-FACTORIAL HepG2 Assay for human Peroxisome Proliferator-activated Receptor-gamma (PPARg) (AID 2283007; active = hit-call score of the fitted dose curve at least 0.9, where 1 is the maximum)
In short: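 HepG2 cells transiently transfected with multiplexed GAL4-UAS reporter units and exogenous chimeric NR-Gal4 proteins; reporter mRNA quantified after 24 h compound exposure by RT-PCR, fluorescent labelling, HpaI digestion and capillary electrophoresis; gain-of-signal fitted versus DMSO baseline.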

[9] = target: Nuclear receptor subfamily 1 group I member 2 (Homo sapiens) (UniProt O75469); assay: ATG_PXR_TRANS: Attagene TRANS-FACTORIAL HepG2 Assay for human Pregnane X Receptor (PXR) (AID 2283008; active = hit-call score of the fitted dose curve at least 0.9, where 1 is the maximum)
In short: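 Transient HepG2 transfectants carrying multiplexed reporter transcription units; PXR activity read through a Gal4 chimera. 24 h exposure. RT-PCR/CE fluorescence; upward curve fit referenced to DMSO.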

[10] = target: human Retinoic Acid Receptor gamma (RARg), RARG (gene 5916) (UniProt P13631); assay: ATG_RARg_TRANS: Attagene TRANS-FACTORIAL HepG2 Assay for human Retinoic Acid Receptor gamma (RARg) (AID 2283009; active = hit-call score of the fitted dose curve at least 0.9, where 1 is the maximum)
In short: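 TRANS format measured activity of exogenous NR-GAL4 fusion (RARg) in transfected HepG2 liver cells after 24 h dosing. Induced reporter RNA was detected by RT-PCR/capillary electrophoresis fluorescence, analysed in the positive direction against DMSO.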

[11] = target: human RAR-related Orphan Receptor beta (RORb), RORB (gene 6096) (UniProt Q92753); assay: ATG_RORb_TRANS: Attagene TRANS-FACTORIAL HepG2 Assay for human RAR-related Orphan Receptor beta (RORb) (AID 2283010; active = hit-call score of the fitted dose curve at least 0.9, where 1 is the maximum)
In short: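 Transfect HepG2 with multiple GAL4-UAS reporter transcription units; dose chemicals for 24 h; isolate RNA, reverse-transcribe and PCR-amplify reporter sequences; label, digest and resolve fragments by capillary electrophoresis; fit increases relative to DMSO.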

[12] = target: human RAR-related Orphan Receptor gamma (RORg), RORC (gene 6097) (UniProt P51449); assay: ATG_RORg_TRANS: Attagene TRANS-FACTORIAL HepG2 Assay for human RAR-related Orphan Receptor gamma (RORg) (AID 2283011; active = hit-call score of the fitted dose curve at least 0.9, where 1 is the maximum)
In short: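 Transient MRTU transfection of HepG2 (TRANS format, exogenous NR-Gal4 chimera). 24 h dosing. Total RNA → oligo(dT) RT → PCR → 6-FAM labelling → HpaI cut → CE. Gain vs DMSO.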

[13] = target: Retinoic acid receptor RXR-alpha (Homo sapiens) (UniProt P19793); assay: ATG_RXRa_TRANS: Attagene TRANS-FACTORIAL HepG2 Assay for human Retinoid X Receptor alpha (RXRa) (AID 2283012; active = hit-call score of the fitted dose curve at least 0.9, where 1 is the maximum)
In short: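 Measures exogenous chimeric NR-GAL4 activity in transfected HepG2 liver cells after 24 h of dosing. Induced reporter mRNA was detected by RT-PCR with capillary electrophoresis, and gain of signal was analysed against DMSO.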

[14] = target: human Thyroid Receptor alpha (THRa1), THRA (gene 7067) (UniProt P10827); assay: ATG_THRa1_TRANS: Attagene TRANS-FACTORIAL HepG2 Assay for human Thyroid Receptor alpha (THRa1) (AID 2283014; active = hit-call score of the fitted dose curve at least 0.9, where 1 is the maximum)
In short: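 Transient HepG2 transfection, NR-Gal4 chimera driving GAL4-UAS reporters; 24 h compound exposure; total RNA, oligo(dT) RT, PCR, fluorescent primer extension, capillary electrophoresis. Upward direction vs DMSO control.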

[15] = read-out: E-selectin (Homo sapiens) (UniProt P16581); assay: BSK_3C_Eselectin: BioMAP Diversity Plus: 3C Assay for Eselectin Biomarker Activity (AID 2283015); conditions: primary human endothelial cells (HUVEC); actives raise or lower the signal
In short: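 HUVEC, 3C stimulation; compound exposure 24 h; E-selectin by ELISA; gain- or loss-of-signal fitted bidirectionally vs DMSO baseline.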

[16] = read-out: Interleukin-1 alpha (IL1a), IL1A (gene 3552); assay: BSK_BE3C_IL1a: BioMAP Diversity Plus: BE3C Assay for Interleukin-1 alpha (IL1a) Biomarker Activity (AID 2283016); conditions: primary human bronchial epithelial cells; actives raise or lower the signal
In short: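 Signal from IL-1a ELISA, taken 24 h after chemical dosing of human bronchial epithelial cells, is compared with DMSO as baseline using bidirectional curve fitting.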

[17] = read-out: Monocyte Chemoattractant Protein-1 (MCP1), CCL2 (gene 6347); assay: BSK_3C_MCP1: BioMAP Diversity Plus: 3C Assay for Monocyte Chemoattractant Protein-1 (MCP1) Biomarker Activity (AID 2283017); conditions: primary human endothelial cells (HUVEC); actives raise or lower the signal
In short: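 HUVEC, 3C system; 24 h chemical exposure; MCP-1 by ELISA; bidirectional curve fit vs DMSO baseline.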

[18] = read-out: Monocyte Chemoattractant Protein-1 (MCP1), CCL2 (gene 6347); assay: BSK_4H_MCP1: BioMAP Diversity Plus: 4H Assay for Monocyte Chemoattractant Protein-1 (MCP1) Biomarker Activity (AID 2283018); conditions: primary human endothelial cells (HUVEC); actives raise or lower the signal
In short: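 Endothelial cells from umbilical vein were treated with test chemical, then after 24 h MCP-1 levels were quantified by ELISA; endpoint values came from bidirectional fitting with DMSO as baseline of activity.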

[19] = target: human Peroxisome Proliferator-activated Receptor alpha (PPARa), PPARA (gene 5465) (UniProt Q07869); assay: ATG_PPARa_TRANS: Attagene TRANS-FACTORIAL HepG2 Assay for human Peroxisome Proliferator-activated Receptor alpha (PPARa) (AID 2283001; active = hit-call score of the fitted dose curve at least 0.9, where 1 is the maximum)
In short: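 HepG2, transient MRTU transfection, 24 h treatment. RT-PCR → FAM labelling → capillary electrophoresis. Fit vs DMSO, positive direction.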

Measured: AC50

Chain of Nuclear receptor subfamily 1 group I member 2 (Homo sapiens) (O75469 whole entry, looked up, the tested form may be a part): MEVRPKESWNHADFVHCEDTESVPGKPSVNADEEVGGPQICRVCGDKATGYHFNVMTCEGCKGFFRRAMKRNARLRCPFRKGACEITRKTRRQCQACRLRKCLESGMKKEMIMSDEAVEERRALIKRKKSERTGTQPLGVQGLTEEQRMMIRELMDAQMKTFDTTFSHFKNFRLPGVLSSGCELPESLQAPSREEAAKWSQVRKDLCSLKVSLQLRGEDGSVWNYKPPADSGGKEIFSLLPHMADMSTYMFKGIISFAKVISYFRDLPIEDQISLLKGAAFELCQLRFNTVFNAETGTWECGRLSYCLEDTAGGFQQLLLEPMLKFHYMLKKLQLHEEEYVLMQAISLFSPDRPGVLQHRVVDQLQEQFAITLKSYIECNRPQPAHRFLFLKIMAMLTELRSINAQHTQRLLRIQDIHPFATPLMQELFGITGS
Chain of human RAR-related Orphan Receptor gamma (RORg), RORC (gene 6097) (P51449 whole entry, looked up, the tested form may be a part): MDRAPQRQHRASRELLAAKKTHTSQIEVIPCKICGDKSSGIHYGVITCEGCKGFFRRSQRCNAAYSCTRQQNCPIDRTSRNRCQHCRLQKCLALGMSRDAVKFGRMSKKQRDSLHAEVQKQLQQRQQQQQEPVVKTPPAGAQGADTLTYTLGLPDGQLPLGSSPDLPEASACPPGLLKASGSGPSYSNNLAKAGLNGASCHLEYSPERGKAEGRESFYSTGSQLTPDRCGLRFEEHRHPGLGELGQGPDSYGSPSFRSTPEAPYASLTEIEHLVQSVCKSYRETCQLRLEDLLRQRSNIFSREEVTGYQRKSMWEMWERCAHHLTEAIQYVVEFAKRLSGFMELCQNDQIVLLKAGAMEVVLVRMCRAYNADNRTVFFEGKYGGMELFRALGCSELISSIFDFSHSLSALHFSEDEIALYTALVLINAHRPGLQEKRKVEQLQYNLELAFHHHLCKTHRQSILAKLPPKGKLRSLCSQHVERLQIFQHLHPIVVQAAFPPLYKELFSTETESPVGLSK
Chain of Retinoic acid receptor alpha (Homo sapiens) (P10276 whole entry, looked up, the tested form may be a part): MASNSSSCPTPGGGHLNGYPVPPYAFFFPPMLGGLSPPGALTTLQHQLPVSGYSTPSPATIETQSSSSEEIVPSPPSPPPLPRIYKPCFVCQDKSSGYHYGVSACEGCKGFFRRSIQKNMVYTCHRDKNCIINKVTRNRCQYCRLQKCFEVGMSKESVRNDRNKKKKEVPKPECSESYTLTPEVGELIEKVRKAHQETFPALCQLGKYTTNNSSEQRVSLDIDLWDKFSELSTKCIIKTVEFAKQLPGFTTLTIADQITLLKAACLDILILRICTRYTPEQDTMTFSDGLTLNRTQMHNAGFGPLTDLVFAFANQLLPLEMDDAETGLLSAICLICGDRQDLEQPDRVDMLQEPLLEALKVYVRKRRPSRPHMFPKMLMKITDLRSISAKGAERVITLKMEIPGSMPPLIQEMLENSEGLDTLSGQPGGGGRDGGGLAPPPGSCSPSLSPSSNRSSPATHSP
Chain of human Retinoic Acid Receptor gamma (RARg), RARG (gene 5916) (P13631 whole entry, looked up, the tested form may be a part): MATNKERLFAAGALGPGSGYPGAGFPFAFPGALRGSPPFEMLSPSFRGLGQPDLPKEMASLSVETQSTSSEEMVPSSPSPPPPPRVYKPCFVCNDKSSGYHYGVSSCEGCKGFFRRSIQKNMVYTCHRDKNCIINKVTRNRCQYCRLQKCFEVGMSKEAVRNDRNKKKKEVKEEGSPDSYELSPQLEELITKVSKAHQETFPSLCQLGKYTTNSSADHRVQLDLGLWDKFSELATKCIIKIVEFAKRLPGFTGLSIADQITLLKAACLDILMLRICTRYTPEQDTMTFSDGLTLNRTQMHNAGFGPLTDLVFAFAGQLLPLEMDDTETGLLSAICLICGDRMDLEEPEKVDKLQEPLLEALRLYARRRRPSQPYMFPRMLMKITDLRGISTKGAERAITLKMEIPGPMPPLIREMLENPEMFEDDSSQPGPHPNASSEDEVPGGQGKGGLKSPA
Chain of Peroxisome proliferator-activated receptor gamma (Homo sapiens) (P37231 whole entry, looked up, the tested form may be a part): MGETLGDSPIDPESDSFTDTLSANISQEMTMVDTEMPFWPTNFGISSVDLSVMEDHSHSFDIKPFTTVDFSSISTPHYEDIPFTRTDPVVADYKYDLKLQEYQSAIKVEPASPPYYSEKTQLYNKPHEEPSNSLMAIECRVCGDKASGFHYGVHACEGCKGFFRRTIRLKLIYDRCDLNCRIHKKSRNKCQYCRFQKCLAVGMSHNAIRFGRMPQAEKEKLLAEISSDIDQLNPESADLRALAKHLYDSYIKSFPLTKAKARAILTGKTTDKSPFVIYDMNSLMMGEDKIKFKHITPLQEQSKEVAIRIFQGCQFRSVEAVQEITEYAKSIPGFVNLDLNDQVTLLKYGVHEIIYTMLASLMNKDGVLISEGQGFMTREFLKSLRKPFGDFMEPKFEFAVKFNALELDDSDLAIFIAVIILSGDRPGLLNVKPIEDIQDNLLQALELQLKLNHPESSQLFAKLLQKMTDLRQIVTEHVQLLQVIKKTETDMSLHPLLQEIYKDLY
Chain of human Peroxisome Proliferator-activated Receptor delta (PPARd), PPARD (gene 5467) (Q03181 whole entry, looked up, the tested form may be a part): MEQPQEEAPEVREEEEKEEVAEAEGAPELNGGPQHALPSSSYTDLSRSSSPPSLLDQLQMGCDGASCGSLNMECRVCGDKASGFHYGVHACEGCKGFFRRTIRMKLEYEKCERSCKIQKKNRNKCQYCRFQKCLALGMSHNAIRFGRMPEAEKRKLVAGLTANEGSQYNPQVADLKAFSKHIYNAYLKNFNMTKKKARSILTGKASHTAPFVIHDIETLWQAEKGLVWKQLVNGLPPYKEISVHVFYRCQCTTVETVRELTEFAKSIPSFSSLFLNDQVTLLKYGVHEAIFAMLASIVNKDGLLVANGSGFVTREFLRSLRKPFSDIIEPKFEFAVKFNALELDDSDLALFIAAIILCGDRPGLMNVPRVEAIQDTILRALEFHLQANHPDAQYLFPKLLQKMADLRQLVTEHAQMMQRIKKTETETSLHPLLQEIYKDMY
Chain of human Retinoic Acid Receptor beta (RARb), RARB (gene 5915) (P10826 whole entry, looked up, the tested form may be a part): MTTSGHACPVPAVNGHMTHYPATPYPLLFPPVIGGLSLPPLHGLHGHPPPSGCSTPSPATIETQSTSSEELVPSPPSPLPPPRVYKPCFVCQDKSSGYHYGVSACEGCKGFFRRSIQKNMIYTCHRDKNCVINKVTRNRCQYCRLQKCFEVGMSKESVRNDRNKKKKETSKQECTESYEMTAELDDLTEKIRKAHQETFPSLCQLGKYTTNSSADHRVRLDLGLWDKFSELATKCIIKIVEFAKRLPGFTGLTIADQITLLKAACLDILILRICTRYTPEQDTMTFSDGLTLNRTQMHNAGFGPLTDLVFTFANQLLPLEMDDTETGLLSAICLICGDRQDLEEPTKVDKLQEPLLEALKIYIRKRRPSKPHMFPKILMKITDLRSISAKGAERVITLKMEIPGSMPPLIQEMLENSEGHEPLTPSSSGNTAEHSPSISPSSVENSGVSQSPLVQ
Chain of E-selectin (Homo sapiens) (P16581 whole entry, looked up): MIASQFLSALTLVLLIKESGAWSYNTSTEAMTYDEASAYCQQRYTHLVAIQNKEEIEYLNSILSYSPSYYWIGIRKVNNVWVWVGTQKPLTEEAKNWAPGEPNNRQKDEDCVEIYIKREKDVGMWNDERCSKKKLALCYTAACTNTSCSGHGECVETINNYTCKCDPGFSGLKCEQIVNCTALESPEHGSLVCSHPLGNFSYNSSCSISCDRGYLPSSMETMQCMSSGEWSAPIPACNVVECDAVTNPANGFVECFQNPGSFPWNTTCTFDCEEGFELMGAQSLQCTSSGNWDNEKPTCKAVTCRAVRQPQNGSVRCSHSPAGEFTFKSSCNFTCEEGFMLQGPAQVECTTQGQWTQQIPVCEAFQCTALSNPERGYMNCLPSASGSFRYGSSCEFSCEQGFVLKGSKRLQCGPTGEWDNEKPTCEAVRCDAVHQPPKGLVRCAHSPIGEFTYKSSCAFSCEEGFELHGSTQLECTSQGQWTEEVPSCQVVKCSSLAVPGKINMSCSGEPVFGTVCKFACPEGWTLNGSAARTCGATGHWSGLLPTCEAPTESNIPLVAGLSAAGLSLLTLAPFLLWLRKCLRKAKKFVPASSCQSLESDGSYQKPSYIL
Chain of human Thyroid Receptor alpha (THRa1), THRA (gene 7067) (P10827 whole entry, looked up, the tested form may be a part): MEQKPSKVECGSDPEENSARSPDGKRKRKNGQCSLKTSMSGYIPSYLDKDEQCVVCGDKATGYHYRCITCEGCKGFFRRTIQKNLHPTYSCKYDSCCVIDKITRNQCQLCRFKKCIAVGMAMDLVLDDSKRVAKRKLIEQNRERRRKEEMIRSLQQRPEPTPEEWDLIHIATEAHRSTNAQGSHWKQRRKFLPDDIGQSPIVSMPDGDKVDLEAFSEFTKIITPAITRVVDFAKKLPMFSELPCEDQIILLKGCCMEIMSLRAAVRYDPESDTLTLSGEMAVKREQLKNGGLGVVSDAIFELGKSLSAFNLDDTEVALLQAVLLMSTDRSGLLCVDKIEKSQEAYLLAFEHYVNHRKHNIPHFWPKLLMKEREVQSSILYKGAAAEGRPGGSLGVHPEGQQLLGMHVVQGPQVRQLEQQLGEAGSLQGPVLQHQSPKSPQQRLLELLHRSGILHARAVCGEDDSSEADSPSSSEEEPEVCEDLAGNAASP
Chain of Retinoic acid receptor RXR-alpha (Homo sapiens) (P19793 whole entry, looked up, the tested form may be a part): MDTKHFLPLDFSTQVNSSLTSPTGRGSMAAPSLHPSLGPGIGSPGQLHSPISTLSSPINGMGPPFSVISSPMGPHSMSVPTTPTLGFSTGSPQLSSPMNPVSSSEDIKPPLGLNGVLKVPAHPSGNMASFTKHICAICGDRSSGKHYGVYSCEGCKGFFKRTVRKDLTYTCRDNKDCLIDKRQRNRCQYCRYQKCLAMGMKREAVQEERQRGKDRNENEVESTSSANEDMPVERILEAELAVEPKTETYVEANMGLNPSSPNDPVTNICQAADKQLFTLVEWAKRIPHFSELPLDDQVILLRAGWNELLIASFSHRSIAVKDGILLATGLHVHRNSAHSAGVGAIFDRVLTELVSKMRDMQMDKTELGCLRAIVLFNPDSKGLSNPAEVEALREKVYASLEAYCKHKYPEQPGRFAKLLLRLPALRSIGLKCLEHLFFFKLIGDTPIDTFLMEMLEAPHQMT

CCOP(=S)(OCC)Oc1ccc2c(C)c(Cl)c(=O)oc2c1
active: [6] 2.3 µM | [7] 9.56 µM | [9] 3.94 µM
not listed: [19]
inactive: all other assays above

Nc1c(Cl)cc([N+](=O)[O-])cc1Cl
not listed: [10] | [11] | [19]
inactive: all other assays above

CC[C@H](C)[C@H]1O[C@]2(C=C[C@@H]1C)C[C@@H]1C[C@@H](C/C=C(\C)[C@@H](O[C@H]3C[C@H](OC)[C@@H](O[C@H]4C[C@H](OC)[C@@H](NC)[C@H](C)O4)[C@H](C)O3)[C@@H](C)/C=C/C=C3\CO[C@@H]4[C@H](O)C(C)=C[C@@H](C(=O)O1)[C@]34O)O2
active: [1] 6.56 µM | [2] 5.75 µM | [4] 9.48 µM | [7] 1.68 µM | [15] 8.63 µM | [16] 7.71 µM | [17] 3.66 µM | [18] 2.88 µM
inactive: [19] | [8] | [11] | [12] | [13]

Nc1nc(N)nc(NC2CC2)n1
not listed: [8] | [12] | [14] | [19]
inactive: all other assays above

CCC(=NOC/C=C/Cl)C1=C(O)CC(C2CCOCC2)CC1=O (stereo unspecified)
not listed: [5] | [6] | [10] | [19]
inactive: all other assays above

CCOP(=S)(OCC)Oc1ccc([N+](=O)[O-])cc1
active: [8] 28.8 µM | [9] 19.9 µM | [18] 25.2 µM
not listed: [5] | [6] | [10] | [13] | [14] | [19]
inactive: all other assays above

N#CSCSC#N
active: [1] 8.79 µM | [2] 6.94 µM | [4] 8.09 µM | [7] 2.07 µM | [15] 10.9 µM | [17] 8.34 µM | [18] 7.62 µM
not listed: [11] | [12] | [19]
inactive: all other assays above

Cc1nn(-c2cc(NS(C)(=O)=O)c(Cl)cc2Cl)c(=O)n1C(F)F
active: [8] 28 µM | [9] 28.9 µM
not listed: [5] | [6] | [10] | [19]
inactive: all other assays above
